# Most compounds without a hit are left out; they make up all but 15% or so of the library.
# Pf growth 96h – P. falciparum growth inhibition at 96 hours. P. falciparum luciferase reporter growth, 96 h. Potency, µM (series often up to 28.7 µM), inactives show at the highest dose activity change, negative = inhibition, hits mostly inhibitors. hit rate 6.9% among 320,000. AID 504834; also: potency is read from the fitted curve at half-maximal effect; % is scaled to controls: 0 for no effect and ±100 for the full control effect
#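 Two parasite generations (96 h, 37 C, 5% CO2) of compound exposure in infected erythrocytes (0.05% parasitemia, 2% hematocrit). Luciferase-reporter P. falciparum; decreased luminescence indicates inhibited growth, aimed at apicoplast-acting delayed death.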
# HCMV inh – human cytomegalovirus inhibition; HFF cells, HCMV-luciferase reporter, 72 h; active compounds read low; hit rate 4.5% among 410,000; activity change, negative = inhibition, % at 57.5 µM; in the data active = activity change below about -60%; inconclusive = no clear call, values can overlap the other calls; inactive = above about -39%; also: % is scaled to controls: 0 for no effect and ±100 for the full control effect
#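 Human foreskin fibroblasts infected with luciferase-reporter HCMV at MOI 1 PFU/cell, compounds at two doses. Luciferase measured 72 h post infection; normalized to buffer-only basal and Salinomycin (10uM) controls.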
# HCV inhibitor – inhibitors of hepatitis C virus infection; Huh7.5.1 HCVcc-Cre infection, luciferase reporter, 44 h; Potency, µM (series often up to 41.8 µM), without a hit: at the top dose activity change, negative = inhibition, hits mostly inhibitors; hit rate 3.4% among 340,000; also: potency is read from the fitted curve at half-maximal effect; % is scaled to controls: 0 for no effect and ±100 for the full control effect
#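 Antiviral activity was scored by luciferase reporter output from cells infected with HCVcc-Cre (~0.5 moi) in presence of compound, 44 h infection period, cells seeded 1,000/well 4 h prior.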
# Sm TGR block – inhibitors of Schistosoma mansoni thioredoxin glutathione reductase. Q962Y6. purified TGR, DTNB reduction, TNB absorbance 405 nm. hit rate 3% among 360,000. Potency, µM (highest dose often 114 µM), for inactives: top-dose activity change, negative = inhibition, actives largely listed as inhibitors. AID 485364; also: potency is read from the fitted curve at half-maximal effect; % is scaled to controls: 0 for no effect and ±100 for the full control effect; nearly all actives have a fitted effect of over 60% in size
#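 First, TGR (20 nM dispensed) and NADPH were mixed with compound. Second, a 15 min room-temperature incubation followed. Third, further NADPH and then DTNB were added to start the reaction. Finally, TNB absorbance was monitored kinetically.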
# SARS PLP yeast – inhibitors of SARS-CoV papain-like protease in yeast; hit rate 0.19% among 330,000; Potency, µM (top dose mostly 32.9 µM), for the others: top-dose activity, positive = growth rescue, hits mostly activators; S. cerevisiae expressing SARS-CoV PLpro, growth rescue; calls by dose curve; also: potency is read from the fitted curve at half-maximal effect; 0% is about no effect; nearly all actives have a fitted effect of over 55% in size
# Pf growth 48h – inhibits P. falciparum growth in the first generation, 48 h; P. falciparum luciferase growth in erythrocytes, 48 h; Potency, µM (top dose mostly 28.7 µM), inactives show top-dose activity change, negative = inhibition, usual class: inhibitors; hit rate 5.9% among 310,000; AID 504832; also: potency is read from the fitted curve at half-maximal effect; % is scaled to controls: 0 for no effect and ±100 for the full control effect
#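 Cell-based growth assay: transgenic P. falciparum expressing firefly luciferase, cultured in red cells within RPMI 1640 containing 0.5% w/v Albumax, 24 mM bicarbonate and gentamycin. A drop in luciferase activity indicates inhibition.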
# Starred values were filed as active, the others as inactive; u = inconclusive; x = not tested or not shown; + = active, no number. Unless noted, calls follow the shape of the dose curve; as a rule, active = well fitted curve in the direction sought with a large enough effect; inconclusive = small, poorly fitted or top-dose-only effect, or another doubt; inactive = no such curve, though single readings can be large; an effect the other way counts as inactive or inconclusive.
SMILES,Pf growth 96h,HCMV inh,HCV inhibitor,Sm TGR block,SARS PLP yeast,Pf growth 48h
O=C(COC(=O)C12CC3CC(CC(Br)(C3)C1)C2)N1CCOCC1,0%,-11,5%,10%,1%,4%
COc1ccc(/C=C/c2nc3ccccc3c(=O)o2)cc1,178%,-95*,18%,7%,2%,166%
CCn1c(SC(C)C(=O)NC2CCCc3ccccc32)nnc1-c1cccs1 (stereo unspecified),17µM*,128,6%,-21%,5%,x
CNC(=O)c1cccc(-n2c(C)nc3cccnc32)c1C,x,+,x,-1%,x,x
N#C/C(=N\O)c1nc2ccccc2[nH]1,-1%,33,29%,2%,-6%,7%
Cn1c(SCC(=O)NC2CCCCC2)nnc1-c1cccc(N)c1,4.1µM*,12,12%,-1%,-13%,-19%
CC1CCN(C(=O)C2CCN(S(=O)(=O)c3ccc4c(c3)CC(C)N4C(=O)C3CC3)CC2)CC1 (stereo unspecified),0%,u,u,-11%,18%,9.3µM*
CCOCCCNCc1ccc(Cl)cc1,37%,3,0%,-1%,-3%,19%
CC(=NNC(=S)N1CCCCCC1)c1cccc2cccnc12,x,-75*,u,x,x,x
Cc1nn(CC(=O)Nc2ccc(C(C)C)cc2)c(=O)c2c(C)n(-c3ccc(Cl)cc3)nc12,x,31,x,-7%,x,x
CC(=O)c1ccc(N2CCN(C(=O)c3cccs3)CC2)c(F)c1,u,27,-4%,u,-4%,u
CCc1ccccc1NC(=O)CSc1nc(-c2cccc(Cl)c2)nc2c1Cc1c(CO)cnc(C)c1O2,x,3,x,-22%,x,x
CC(C)Sc1nc2sccc2c(=O)n1-c1ccccc1,u,-9,-16%,1%,-1%,-15%
CC(C)(C)CN1CCC(n2nccc2NC(=O)c2ccccc2Cl)CC1,-13%,17,9%,-22%,-5%,-19%
CCOC(=O)CNS(=O)(=O)c1c(C)noc1C,6%,-19,26%,25µM*,0%,22%
CCOc1ccc2c(c1)C(N(CCN1CCOCC1)C(=O)Nc1ccccc1)CC(C)(C)O2 (stereo unspecified),-2%,9,-2%,-6%,3%,-19%
S=C(NC1CC1)N1CCN(c2ccc(Cl)cc2)CC1,0%,-4,-3%,19%,-1%,-6%
Cc1nn(-c2ccc(Cl)cc2)c2[nH]c(=O)c(CNCc3ccc4c(c3)OCO4)cc12,121%,60,u,3%,-5%,0.37µM*
O=C(Nc1ccc2nc(-c3ccc4nc[nH]c4c3)[nH]c2c1)c1cccs1,u,-21,-26%,-35%,1%,2.6µM*
CCOC(=O)c1c(NC(=O)c2ccc(S(=O)(=O)N(C)C)cc2)sc2c1CCN(C)C2,x,u,x,-11%,x,x
FC(F)Oc1ccc(NC(=S)Nn2cnnc2)cc1,0%,73,5µM*,-14%,4%,-17%
Clc1ccccc1Nc1nc(NCC2CC2)nc2ccsc12,x,-38,x,x,x,x
Cc1cc(-c2ccc(S(=O)(=O)N(C)c3ccc(C)c(C)c3)s2)on1,-7%,-4,11µM*,4%,1%,-15%
CC(NC(=O)CCc1nnc(-c2ccc(-c3ccccc3)cc2)o1)c1nc2ccccc2[nH]1 (stereo unspecified),-1%,-68*,-35%,u,-1%,u
CN(c1ccccc1)S(=O)(=O)c1ccccc1Br,22%,-81*,u,0%,-4%,-29%
SMILES,Pf growth 96h,HCMV inh,HCV inhibitor,Sm TGR block,SARS PLP yeast,Pf growth 48h
c1ccc(-c2noc(-c3cccnc3)n2)cc1,12µM*,84,-1%,1%,x,179%
CC(=O)n1cc(N(C(=O)CCl)c2ccccc2)c2ccccc21,u,-98*,1µM*,0.5µM*,-3%,u
CCN(CC)CCNC(=O)CCn1c(=S)[nH]c2cc3c(cc2c1=O)OCO3,15%,20,6%,-7%,-1%,14%
O=C(NNC(=O)c1ccccc1OCc1ccccc1Cl)c1csc(N2CCOCC2)n1,u,13,10µM*,-2%,0%,u
Cc1ccc(C)n1-c1sccc1C(=O)O,-8%,x,12%,40µM*,5%,x
O=C(c1cc(-c2ccccc2)nc2ccccc12)N1CCN(c2ccccn2)CC1,1%,-2,1%,-4%,-9%,0%
CCCSC1=C(C#N)C(c2cccnc2)C(C(=O)OCC)=C(c2ccccc2)N1 (stereo unspecified),u,-30,-3%,8%,2%,u
C=CCn1c(-c2cccc3ccccc23)n[nH]c1=S,u,u,4%,0%,u,x
CN(C)c1ccc(/C=C/C=C2/C(=O)NC(=O)N(c3ccccc3)C2=O)cc1,-12%,-113*,u,u,0%,28%
CCOC(=O)C1CCCN(C(=O)c2cn(CC)c3ccc(S(=O)(=O)N4CCCC4)cc3c2=O)C1 (stereo unspecified),x,-12,-1%,1%,-4%,12µM*
CCC(C)NC(=O)c1ccc2nc(-c3ccc(OC)c(OC)c3)c(-c3ccc(OC)c(OC)c3)nc2c1 (stereo unspecified),13µM*,35,-4%,11%,1%,2.9µM*
CC1(C(=O)O)CCCN1C(=O)c1cccc(OC(F)(F)F)c1 (stereo unspecified),x,11,x,x,x,x
CCOc1ccccc1NC(=O)c1c(NC(=O)CNCc2ccco2)sc2c1CCC2,u,x,x,-2%,0%,u
CCc1ccc2nc(N(Cc3cccnc3)C(=O)Cc3ccccc3)sc2c1,x,18,x,3%,x,x
CC(Oc1ccc(F)cc1)C(=O)Nc1cc(S(=O)(=O)N2CCCCC2)ccc1N1CCN(C)CC1 (stereo unspecified),x,19,-21%,x,x,x
COc1ccc(CNC(=O)C(=O)NCc2ccncc2)cc1,20%,4,u,x,-1%,7%

# Screening data (PubChem BioAssay)
